Six1-Eya2 blk = blocks human Six1 binding to Eya2 | Q15475+O00167 | AlphaScreen GST-Six1/His-Eya2 binding, biochemical; stronger effect = lower value | activity change, % (concentration not given with the values) | hit rate 0.56% among 360,000; in the data active means activity change below about -65%; inconclusive means mostly about -30% to -63%
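AlphaScreen luminescence read after one hour at 37 °C in darkness. Pin-transferred compounds met GST-Six1 and His-Eya2 protein (5X stock 250 nM/500 nM) plus glutathione donor and Ni-chelate acceptor beads (5X, 50 ug/mL).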
VP16 counter = Gal4-VP16 reporter inhibition counter-screen | Drosophila S2 Gal4-VP16 UAS-luciferase, luminescence, 20 h | Potency, µM (doses to about 53.6 µM), inactives show top-dose activity, negative = inhibition, hits mostly inhibitors | hit rate 3.5% among 310,000 | AID 2546;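 further: Gal4-VP16 expression switched on by copper sulfate through the metallothionein promoter; potency means the concentration at half of the fitted maximal effect; nearly all actives have a fitted effect of over 50% in size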
PKM2 act = increases activity of human pyruvate kinase M2; purified PKM2, Kinase-Glo ATP luminescence, activation; response scale: 0% is enzyme alone, no compound; hit rate 0.34% among 260,000; Potency, µM (series often up to 57.5 µM), without a hit: top-dose activation, hits mostly activators; further: potency means the concentration at half of the fitted maximal effect; nearly all actives have a fitted effect of over 55% in size
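Purified hPK-M2 (>95%) run at intermediate activity with 0.1 mM ADP and 0.5 mM PEP in 50 mM imidazole pH 7.2, KCl, MgCl2; 1 h room temperature. ATP formed read by Kinase-Glo luminescence; normalized to uninhibited and no-enzyme controls.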
RORg inh = ROR gamma (mouse) transcription inhibition; AID 2551; Potency, µM (highest dose often 53.6 µM), without a hit: at the highest dose activity change, negative = inhibition, hits mostly inhibitors; Drosophila S2 Gal4-RORgamma UAS-luciferase reporter, 20 h; P51450; hit rate 5.4% among 310,000; further: potency means the concentration at half of the fitted maximal effect; nearly all actives have a fitted effect of over 60% in size
Target sequence (P51450 whole entry, looked up, the tested form may be a part): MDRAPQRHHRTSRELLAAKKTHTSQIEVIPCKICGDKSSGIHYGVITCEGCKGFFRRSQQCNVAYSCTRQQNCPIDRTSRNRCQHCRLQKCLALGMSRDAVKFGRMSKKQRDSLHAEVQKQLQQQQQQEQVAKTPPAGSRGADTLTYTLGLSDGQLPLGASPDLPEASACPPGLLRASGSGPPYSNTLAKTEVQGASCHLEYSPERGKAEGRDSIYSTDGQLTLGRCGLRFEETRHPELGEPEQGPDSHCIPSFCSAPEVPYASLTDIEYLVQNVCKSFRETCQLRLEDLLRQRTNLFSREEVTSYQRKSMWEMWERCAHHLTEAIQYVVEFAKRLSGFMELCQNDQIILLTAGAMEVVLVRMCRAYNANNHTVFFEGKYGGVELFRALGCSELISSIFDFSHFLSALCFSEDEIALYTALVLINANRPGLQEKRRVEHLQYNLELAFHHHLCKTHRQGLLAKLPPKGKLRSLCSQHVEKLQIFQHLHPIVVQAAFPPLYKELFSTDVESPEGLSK
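Luciferase reporter read in Schneider cells carrying Gal4-RORγ (mouse) and UAS-Photinus luciferase; cells given compound 1 h before 700 uM copper sulfate induction, then incubated 20 h at ambient temperature.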
CtBP-E1A inh = inhibitors of CtBP/E1A interaction; AlphaScreen GST-E1A/His-CtBP binding, 1536-well; stronger effect = lower value; activity change, % (no concentration beside the values); hit rate 0.49% among 340,000; AID 651724; in the data active means activity change below about -65%; inconclusive means mostly about -30% to -63%
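AlphaScreen with 125 nM GST-E1A and 125 nM His-CtBP (5X stocks) in Tris pH 8.0, 300 mM NaCl, BSA, Tween 20, TCEP. Compounds preincubated 2 h at 37 deg C, then glutathione donor/nickel acceptor beads added for 1 h at 37 deg C in dark.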
* hit, by the source's call; u = inconclusive; x = no result given; ! = not confirmed by another sample; [ ] = another dose, or the depositor's remark. Compounds with a hit are over-represented: about 5.6% of the library has one in this group of screens. Unless noted, the call rests on the fitted dose curve; in most records, active means well fitted curve in the direction sought with a large enough effect; inconclusive means small, poorly fitted or top-dose-only effect, or another doubt; inactive means no such curve, though single readings can be large; an effect the other way counts as inactive or inconclusive. On the % scale 0 is the no-effect control and ±100 the full control effect.

SMILES | Six1-Eya2 blk | VP16 counter | PKM2 act | RORg inh | CtBP-E1A inh
CC(C)[C@]12O[C@H]1[C@@H]1O[C@]13[C@]1(O[C@H]1C[C@H]1C4=C(CC[C@@]13C)C(=O)OC4)[C@@H]2O | x | 0.4µM* | -3% | 0.32µM* | x
Cc1cc(C)nc(/N=C/c2c(O)n(C)c(=O)n(C)c2=O)n1 | x | u | 0% | 0% | x
COc1cccc(-n2nc(C(=O)N3CCC4(CC3)OCCO4)c3ccccc3c2=O)c1 | -4 | 0% | 11% | -9% | 0
O=Nc1ccc(Nc2ccccc2)cc1 | x | u | x | -89% | x
CCCCn1c(O)c(/C=N/NC(=O)c2ccncc2)c(=O)[nH]c1=S | -85* | 3% | -1% | u | -29
CC(C)CCn1c(N)c(C(=O)NCc2cccs2)c2nc3ccccc3nc21 | 11 | -10% | 7% | 13% | 9
CCOc1ccc(C2CC(c3c(O)n(C)c(=O)n(C)c3=O)=NN2)cc1 (configuration not stated) | -1 | u | -8% | u | -2
N#CC(C#N)=NNc1ccc(S(N)(=O)=O)cc1 | u | -8% | -7% | 7% | -74*
C#CCN[C@H](C)Cc1ccccc1 | -17 | x | x | x | 1
[Cl-].[Cl-].[Hg+2] | x | 18µM* | x | u | x
CN1C(=O)/C(=C/c2ccc(Cl)s2)C(=O)NC1=S | -23 | 13µM* | -4%[11.5 µM] | 11µM* | -6
COc1cc2[nH]c(=O)n(-c3ccc(C)cc3)c(=O)c2cc1OC | -24 | 1% | -7% | 13% | -3
C[C@@]12CC3CC(N)(C1)C[C@@](C)(C3)C2 | x | 10%[17 µM] | x | 4%[16.9 µM] | x
O=[As]O[As]=O (configuration not stated) | x | -4% | x | -1%[10 µM] | x
ClCC(Cl)CCl | x | -1% | x | 2% | x
COc1ccc(-n2nc(C(=O)NCC(=O)N3CCC4(CC3)OCCO4)c3ccccc3c2=O)cc1OC | 3 | u | 0% | 16µM* | -18
O=C(CN1CCCCC1)c1ccc(F)cc1 | 4 | -4% | 0% | -8% | 3
CCC(C=C[C@@H]1OC(=O)C=C[C@H]1C)=C[C@H](C)CC=CC(C)=C[C@@H](C)C(=O)[C@@H](C)[C@H](O)[C@@H](C)CC(C)=CC(=O)O | x | 1.3µM* | x | u | x
O=C(N/N=C/c1c(O)n(Cc2ccccc2)c(=O)[nH]c1=O)c1ccncc1 | -72* | -19% | 2% | -39% | u
Fc1ccccc1-c1n[nH]c(=S)n1Cc1ccccc1 | 0 | 11µM* | x | 7.1µM* | x
CN(C)S(=O)(=O)c1ccc(C(=O)NNc2nc(-c3ccccc3)c3cc(Br)ccc3n2)cc1 | u | u | -5% | 7.1µM* | 4
O=C(Cc1coc2cc3c(cc12)CCC3)OCC(=O)N1CCCC1=O | -3 | u | 3% | -30% | 11
Cc1ccc(-c2cn3c(=S)[nH]nc3s2)cc1 | -5 | u | -15% | 2.8µM* | 4
CCc1n[nH]c(=S)n1/N=C/c1c(C)nn(-c2ccccc2)c1Cl | -10 | u | -6% | 7.1µM* | 1
O=C1CC2OCC=C3CN4CCC56c7ccccc7N1C5C2C3CC46 (configuration not stated) | x | -3% | x | -26% | x
SMILES | Six1-Eya2 blk | VP16 counter | PKM2 act | RORg inh | CtBP-E1A inh
O=C(CNC(=O)c1ccc(Cl)cc1)Nc1ccc(Br)cc1C(=O)c1ccccc1 | -8 | -3% | 1% | u | -20
CC(=O)OCC1=C[C@H]2[C@@H]3C(C)(C)[C@]3(OC(=O)Cc3ccccc3)C[C@@H](C)[C@]2(O)[C@@H]2C=C(C)C(=O)[C@@]2(O)C1 | x | u | x | -25% | x
Cc1ccc(N2C(=O)NC(=O)/C(=C\C=C\c3ccco3)C2=O)cc1C | -15 | 7.1µM* | u | 13µM* | 11
CC(C)CCNC(=O)c1c(N)n(Cc2ccc3c(c2)OCO3)c2nc3ccccc3nc12 | 13 | -2% | -1% | -2% | 9
COC(=O)COc1cc(Cl)c(Cl)cc1Cl | x | -6% | x | -18% | x
O=C(N/N=C/c1c(O)n(-c2ccccc2)c(=S)[nH]c1=O)c1ccccc1 | -92* | 4% | 1% | 7.9µM* | -89*
CCON=O | x | 4% | x | -7% | x
O=c1[nH]c(=O)n(Cc2ccco2)c(O)c1C=NCc1cccs1 | -3 | -5% | 28µM* | 15% | -3
CCn1ccnc1CN1CCCC(C(=O)c2ccc(OC)cc2OC)C1 (configuration not stated) | -6 | 6.3µM* | 0% | 3.5µM* | 4
C[C@@H](Cc1cccc(C(F)(F)F)c1)NCCCc1ccccc1 | x | -11% | x | 22µM* | x
Cc1ccsc1/C=C1\C(=O)NC(=S)N(C)C1=O | -5 | 22µM* | 1% | u | x
O=C(N/N=C/c1c(O)n(Cc2ccc(F)cc2)c(=O)[nH]c1=O)c1ccccc1 | -74* | 12% | 0% | 13µM* | -81*
[O-][Cl+]O | x | -13% | x | -11% | x
C=CCN1C(=O)/C(=C/c2ccc(Br)s2)C(=O)NC1=S | 3 | u | u | 11%[1.91 µM] | x
O=C1C=CC(=O)C=C1 | -8 | 1% | x | 11µM* | -2
CC1(C)C[C@H]2C=C(C=O)[C@]3(C=O)C[C@]3(C)[C@H]2C1 | -7 | 1.1µM* | 9% | 1.4µM* | 3
CCN1CCN(CC(c2ccccc2)c2ccccc2)CC1 | 0 | -6% | 1% | 20µM* | -1
Cc1ccc(N2C(=O)NC(=O)/C(=C\C=C\c3ccco3)C2=O)cc1 | -5 | 5.6µM* | 22% | u | 8
C[C@]12CC[C@H]3[C@@H](CC[C@@]45O[C@@H]4C(=O)C(C#N)C[C@]35C)[C@@H]1CC[C@@H]2O (some centres not stated) | x | 7% | x | u | x
COc1ccc(-c2oc3cc(OC)ccc3c(=O)c2O)cc1 | x | 7.9µM* | x | 5µM* | x
CC(=O)C(O)C(c1ccccc1)c1c(O)c2ccccc2oc1=O (configuration not stated) | x | -2% | x | 2% | x
c1ccc(-c2ccccc2)cc1 | x | 0% | x | 4% | x
O=c1[nH]c(=S)n(CCC2=CCCCC2)c(O)c1C=NCc1cccnc1 | x | -7% | -4% | -24% | x
CNC(=O)Oc1ccc(-c2cn3cc(C)ccc3n2)cc1 | -5 | 4µM* | -25% | 2µM* | -14
C/C(=N\NC(=O)c1ccccc1Cl)c1c(O)n(C2CCCCC2)c(=O)[nH]c1=O | -2 | 11µM* | x | 7.1µM* | -1
O=c1ccc(=O)[nH][nH]1 | x | 20% | x | 6% | x

Assay outcomes (PubChem BioAssay)
